PubChem BioAssay (NCI)
About 83,000 compounds went through this panel and 20% of them were active in at least one assay; those are over-represented in the sample as a whole.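 Treatment: one concentration, 48 hours, 96-well format. Scoring: percent growth, with anything below 10 considered active.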 Calls of active or inactive are those of the source.

What was measured:
Assay in all cases: NCI-60 one-dose screen, 48 h (100 = growth as untreated, 0 = no growth, -100 = all killed)
Details in all cases: 10 µM unless noted
NCI-H23 lung = test system: NCI-H23 lung
NCI-H226 lung = test system: NCI-H226 lung
NCI-H322M lung = test system: NCI-H322M lung
HOP-62 NSCLC = test system: HOP-62 NSCLC
NCI-H460 lung = test system: NCI-H460 lung
HOP-92 NSCLC = test system: HOP-92 NSCLC
NCI-H522 lung = test system: NCI-H522 lung
A549/ATCC NSCLC = test system: A549/ATCC NSCLC
786-0 renal = test system: 786-0 renal
COLO 205 colon = test system: COLO 205 colon

Measured: growth

COc1ccccc1NC(=O)C1CC(c2ccc(F)cc2)=NO1 (stereo not given)
inactive: NCI-H23 lung 100% | NCI-H226 lung 99.2% | NCI-H322M lung 102% | HOP-62 NSCLC 97.5% | NCI-H460 lung 98.5% | HOP-92 NSCLC 89.7% | NCI-H522 lung 92.6% | A549/ATCC NSCLC 95.2% | 786-0 renal 101% | COLO 205 colon 111%

COc1cc(C2C3CC4CCCC[C@H]4N3[C@@]3(C(=O)Nc4cc(Cl)ccc43)C2C(=O)c2nc3ccccc3[nH]2)cc(OC)c1OC (stereo not given in full)
inactive: NCI-H23 lung 75.1% | NCI-H226 lung 76.1% | NCI-H322M lung 88.3% | HOP-62 NSCLC 90.1% | NCI-H460 lung 42% | HOP-92 NSCLC 64.2% | NCI-H522 lung 68.2% | A549/ATCC NSCLC 43.3% | 786-0 renal 67% | COLO 205 colon 59.7%

CCN(CC)c1ccc(/C=N/NC(=O)CSc2nc3ccccc3c(=O)n2CCc2ccc(S(N)(=O)=O)cc2)c(O)c1
active: NCI-H522 lung -14.6% | COLO 205 colon 1.47%
inactive: NCI-H23 lung 33.9% | NCI-H226 lung 37.9% | NCI-H322M lung 29.4% | HOP-62 NSCLC 30.4% | NCI-H460 lung 12.8% | HOP-92 NSCLC 46.8% | A549/ATCC NSCLC 25.4% | 786-0 renal 49.5%

N#CC1=C(N)Oc2c(cnn2-c2ccc([N+](=O)[O-])cc2[N+](=O)[O-])C1c1ccccc1 (stereo not given)
inactive: NCI-H23 lung 104% | NCI-H226 lung 97% | NCI-H322M lung 97.7% | HOP-62 NSCLC 98.3% | NCI-H460 lung 103% | HOP-92 NSCLC 75.6% | NCI-H522 lung 95.3% | A549/ATCC NSCLC 103% | 786-0 renal 114% | COLO 205 colon 111%

NC(=S)N1N=C(c2ccccc2)CC1c1cn(-c2ccccc2)nc1-c1ccc(OCc2ccccc2)cc1 (stereo not given)
inactive: NCI-H23 lung 104% | NCI-H226 lung 98.4% | NCI-H322M lung 94.9% | HOP-62 NSCLC 101% | NCI-H460 lung 106% | HOP-92 NSCLC 80% | NCI-H522 lung 83.5% | A549/ATCC NSCLC 91.7% | 786-0 renal 98.4% | COLO 205 colon 115%

Oc1ccc(OCCOc2ccc(O)cc2)cc1
inactive: NCI-H23 lung 57.2% | NCI-H226 lung 92% | NCI-H322M lung 82.1% | HOP-62 NSCLC 87.6% | NCI-H460 lung 48.5% | HOP-92 NSCLC 94.2% | NCI-H522 lung 30.9% | A549/ATCC NSCLC 35% | 786-0 renal 28.3% | COLO 205 colon 108%

C#CCNC(=O)[C@]1(C)CC[C@]2(C)CC[C@@H]3C(=CC[C@H]4[C@@]3(C)CC[C@H]3C(C)(C)C(=O)CC[C@]43C)[C@@H]2C1
inactive: NCI-H23 lung 91% | NCI-H226 lung 98.7% | NCI-H322M lung 90.9% | HOP-62 NSCLC 101% | NCI-H460 lung 97.6% | HOP-92 NSCLC 99.9% | NCI-H522 lung 79.8% | A549/ATCC NSCLC 91.6% | 786-0 renal 89.8% | COLO 205 colon 101%

Cn1cc(-c2nc(-c3c[nH]c4c(Cl)nccc34)cs2)c2cc(F)ccc21
inactive: NCI-H23 lung 104% | NCI-H226 lung 95.5% | NCI-H322M lung 102% | HOP-62 NSCLC 88.5% | NCI-H460 lung 98.3% | HOP-92 NSCLC 98.2% | NCI-H522 lung 90.2% | A549/ATCC NSCLC 74.5% | 786-0 renal 94.7% | COLO 205 colon 99.8%

COc1cc2c(c(O)c1Cl)C(=O)c1c(O)cc(C[C@H](C)O)cc1[C@H]2[C@H]1c2cc(C[C@H](C)O)cc(O)c2C(=O)c2c1cc(OC)c(Cl)c2O
inactive: NCI-H226 lung 19% | NCI-H322M lung 17.7% | HOP-62 NSCLC 12.4% | A549/ATCC NSCLC 12.5% | 786-0 renal 14.3%
active: NCI-H23 lung 9.36% | NCI-H460 lung -0.266% | HOP-92 NSCLC -24.2% | NCI-H522 lung 5.59% | COLO 205 colon -72.5%

CC1=C(C(=O)/C=C/c2c[nH]c3ccccc23)C(c2ccccc2)NC(=S)N1 (stereo not given)
inactive: NCI-H23 lung 94.5% | NCI-H226 lung 80.4% | NCI-H322M lung 101% | HOP-62 NSCLC 97.9% | NCI-H460 lung 99.6% | HOP-92 NSCLC 90.1% | NCI-H522 lung 89% | A549/ATCC NSCLC 106% | 786-0 renal 102% | COLO 205 colon 121%

CC(=O)N1c2ccccc2NC2=C(C(=O)NC2(C)C)C1c1ccco1 (stereo not given)
inactive: NCI-H23 lung 91.2% | NCI-H226 lung 96.8% | NCI-H322M lung 94.9% | HOP-62 NSCLC 112% | NCI-H460 lung 98.4% | HOP-92 NSCLC 67.2% | NCI-H522 lung 75.7% | A549/ATCC NSCLC 96.5% | 786-0 renal 93.9% | COLO 205 colon 77.7%

OCc1cnccc1NCCCCOc1ccc(Oc2ccccc2)cc1
active: COLO 205 colon -10.4%
inactive: NCI-H23 lung 46.6% | NCI-H226 lung 70.1% | NCI-H322M lung 94.7% | HOP-62 NSCLC 72.1% | NCI-H460 lung 69.6% | HOP-92 NSCLC 43% | NCI-H522 lung 62.9% | A549/ATCC NSCLC 78.3% | 786-0 renal 56.8%

C=C(C)[C@@H]1CC[C@]2(C(=O)N3CCN(C)CC3)CC[C@]3(C)[C@H](CC[C@@H]4[C@@]5(C)C/C(=C/c6ccncc6)C(=O)C(C)(C)[C@@H]5CC[C@]43C)[C@@H]12
inactive: NCI-H23 lung 74.4% | NCI-H226 lung 61.9% | NCI-H322M lung 85.4% | HOP-62 NSCLC 85.1% | NCI-H460 lung 37.2% | HOP-92 NSCLC 39.7% | NCI-H522 lung 47.6% | A549/ATCC NSCLC 40.4% | 786-0 renal 65% | COLO 205 colon 53.7%

CCCCCCCC(=O)OCC/C=C/C1OC1C1OC(=O)/C=C\C=C\C(=O)N(C(C)=O)C(=O)/C=C(/C)CCC2OC2C1OC(=O)NC(C)=O (stereo not given)
inactive: NCI-H23 lung 84.6% | NCI-H226 lung 81.1% | NCI-H322M lung 111% | HOP-62 NSCLC 79.8% | NCI-H460 lung 82.4% | HOP-92 NSCLC 53.3% | NCI-H522 lung 57.1% | A549/ATCC NSCLC 95.1% | 786-0 renal 21.3% | COLO 205 colon 62.3%

COc1ccc(C(=O)c2cc(C)c(OC)c(C)c2)c(OC)c1N(C(=O)CCl)C(=O)CCl
active: NCI-H226 lung 7.88% | HOP-62 NSCLC 9.36% | NCI-H460 lung 1.32% | HOP-92 NSCLC 7.45% | NCI-H522 lung 6.33% | COLO 205 colon -39.4%
inactive: NCI-H23 lung 20.8% | NCI-H322M lung 36.2% | A549/ATCC NSCLC 13.4% | 786-0 renal 13.2%
